In the supplement of paper PMC3342239:
Structures can show the parent of a compound that is named as a salt.

Tested on: Saccharomyces cerevisiae
Test: fraction of cells in G1 phase (DNA content, flow cytometry); higher = more cells with unreplicated DNA (G1 delay)
Settings: temperature: 30 C; YPD; JTY2953 pdr5 snq2 (sensitized); drug added to: cultures diluted from stationary phase; 6-7 h
Outline: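 S. cerevisiae in YPD at 30°C was treated with library drugs, with DMSO-only wells as reference. Sensitized JTY2953 cultures diluted 1∶200 from overnight received a final 20 µg/ml and were fixed after 6–7 h; other runs dosed dividing JTY2953 (fixed 6 h later) or BY4741 (4.33 h later). Ethanol-fixed cells were stained with SYTOX Green and 10,000 events read by flow cytometry. G1 fraction is the Dean-Jett-Fox G1 peak area over G1 plus G2/M areas.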

Row | Compound | fraction of cells in G1 phase
1 | CC1(C)C[C@@H]1C(=O)N/C(=C\CCCCSC[C@H](N)C(=O)O)C(=O)O [Cilastatin] (55.7942 µM) | 0.484
2 | O=P(O)(O)C(O)(Cc1cccnc1)P(=O)(O)O [Risedronic acid] (70.6425 µM) | 0.463
3 | C[C@]12C=CC(=O)C=C1CC[C@@H]1[C@@H]2[C@@H](O)C[C@@]2(C)[C@H]1CC[C@]2(O)C(=O)CO [Prednisolone] (55.4855 µM) | 0.466
4 | CN1CCN(c2c(F)cc3c(=O)c(C(=O)O)cn4c3c2SCC4)CC1 [Rufloxacin] (55.0337 µM) | 0.466
5 | O=C(O)COCCN1CCN(C(c2ccccc2)c2ccc(Cl)cc2)CC1 (stereo not drawn) [Cetirizine 2HCl] (43.3088 µM) | 0.492
6 | CC(=O)NC[C@H]1CN(c2ccc(N3CCOCC3)c(F)c2)C(=O)O1 [Linezolid] (59.2849 µM) | 0.526
7 | CN(Cc1ccc(C(C)(C)C)cc1)Cc1cccc2ccccc12 [Butenafine] (62.9964 µM) | 0.405
8 | CC(C)(C)NC[C@H](O)COc1nsnc1N1CCOCC1 [Timolol maleate (s)] (63.2061 µM) | 0.499
9 | COc1ccccc1OCCNCC(O)COc1cccc2[nH]c3ccccc3c12 (stereo not drawn) [Carvedilol] (49.2022 µM) | 0.525
10 | CCCCC[C@H](O)/C=C/[C@H]1[C@H](O)CC(=O)[C@@H]1CCCCCCC(=O)O [Alprostadil] (56.4189 µM) | 0.447
11 | CCOC(=O)C(C)(C)Oc1ccc(Cl)cc1 [Clofibrate] (82.4047 µM) | 0.552
12 | CCN(CC)CCCC(C)Nc1ccnc2cc(Cl)ccc12 (stereo not drawn) [Chloroquine phosphate] (62.5232 µM) | 0.469
13 | CC(C)Cc1ccc(C(C)C(=O)O)cc1 (stereo not drawn) [Ibuprofen] (96.9522 µM) | 0.575
14 | C=C1/C(=C\C=C2/CCC[C@]3(C)[C@@H]([C@H](C)CCCC(C)(C)O)CC[C@@H]23)C[C@@H](O)C[C@@H]1O [Calcitriol] (48.0019 µM) | 0.565
15 | C[C@H]1[C@H](NC(=O)/C(=N\OC(C)(C)C(=O)O)c2csc(N)n2)C(=O)N1S(=O)(=O)O [Aztreonam] (45.9309 µM) | 0.489
16 | CC(C(=O)O)c1ccc(-c2ccccc2)c(F)c1 (stereo not drawn) [Flurbiprofen] (81.8773 µM) | 0.524
17 | C[C@@](Cc1ccc(O)c(O)c1)(NN)C(=O)O [Carbidopa] (88.404 µM) | 0.482
18 | CCCCN1C[C@H](O)[C@@H](O)[C@H](O)[C@H]1CO [Miglustat] (91.2063 µM) | 0.456
19 | OCCOCCN1CCN(C2=Nc3ccccc3Sc3ccccc32)CC1 [Quetiapine fumarate] (22.6473 µM) | 0.499

Row | Compound | fraction of cells in G1 phase
20 | CN1CCCN=C1/C=C/c1cccs1 [Pyrantel pamoate] (33.6309 µM) | 0.464
21 | NNC(=O)c1ccncc1 [Isoniazid] (145.834 µM) | 0.518
22 | CC(C)(C)NC(=O)[C@H]1CC[C@H]2[C@@H]3CC[C@H]4NC(=O)C=C[C@]4(C)[C@H]3CC[C@]12C [Finasteride] (53.6833 µM) | 0.558
23 | CC(=O)O[C@]1(C(C)=O)CC[C@H]2[C@@H]3C=C(Cl)C4=CC(=O)[C@@H]5C[C@@H]5[C@]4(C)[C@H]3CC[C@@]21C [Cyproterone acetate] (47.9675 µM) | 0.597
24 | CCOC(=O)C1=C(C)NC(C)=C(C(=O)OCC)C1c1ccccc1/C=C/C(=O)OC(C)(C)C [Lacidipine] (43.9024 µM) | 0.516
25 | CCOC(=O)C1=C[C@]2(CC)CCCN3CCc4c(n1c1ccccc41)[C@@H]32 [Vinpocetine] (57.0671 µM) | 0.439
26 | CO[C@H]1/C=C/O[C@@]2(C)Oc3c(C)c(O)c4c(O)c(cc(O)c4c3C2=O)NC(=O)/C(C)=C\C=C\[C@H](C)[C@H](O)[C@@H](C)[C@@H](O)[C@@H](C)[C@H](OC(C)=O)[C@@H]1C [Rifamycin sv] (28.7035 µM) | 0.477
27 | CC(C)CN(C[C@@H](O)[C@H](Cc1ccccc1)NC(=O)O[C@H]1CCOC1)S(=O)(=O)c1ccc(N)cc1 [Amprenavir] (39.554 µM) | 0.472
28 | COc1ccccc1O [Guaiacol] (161.108 µM) | 0.531
29 | COCc1c(C(C)C)nc(C(C)C)c(/C=C/[C@@H](O)C[C@@H](O)CC(=O)O)c1-c1ccc(F)cc1 [Cerivastatin] (43.5196 µM) | 0.448
30 | COc1ccc(CC2c3cc(OC)c(OC)cc3CC[N+]2(C)CCC(=O)OCCCCCOC(=O)CC[N+]2(C)CCc3cc(OC)c(OC)cc3C2Cc2ccc(OC)c(OC)c2)cc1OC (stereo not drawn) [Atracurium besylate] (21.5246 µM) | 0.474
31 | CC(C)(Oc1ccc(CCNC(=O)c2ccc(Cl)cc2)cc1)C(=O)O [Bezafibrate] (55.2748 µM) | 0.517
32 | COc1ccccc1N1CCN(CC(O)COc2cccc3ccccc23)CC1 (stereo not drawn) [Naftopidil 2HCl] (50.9551 µM) | 0.564
33 | CC(C)NCC(O)c1ccc(O)c(O)c1 (racemic) [Isoproterenol HCl (rac)] (94.6687 µM) | 0.447
34 | CC(=O)OCC(CCn1cnc2cnc(N)nc21)COC(C)=O [Famciclovir] (62.2396 µM) | 0.505
35 | O=NN(CCCl)C(=O)NC1CCCCC1 [Lomustine] (85.5799 µM) | 0.451
36 | CC[C@]1(O)C[C@@H]2CN(CCc3c([nH]c4ccccc34)[C@@](C(=O)OC)(c3cc4c(cc3OC)N(C)[C@H]3[C@@](O)(C(=O)OC)[C@H](OC(C)=O)[C@]5(CC)C=CCN6CC[C@]43[C@@H]65)C2)C1 [Vinblastine sulfate] (21.9998 µM) | 0.495
37 | CCOC(=O)OC(C)OC1=C(C(=O)Nc2ccccn2)N(C)S(=O)(=O)c2ccccc21 (stereo not drawn) [Ampiroxicam] (44.6957 µM) | 0.5
38 | O=C(CCCN1CCC(O)(c2cccc(C(F)(F)F)c2)CC1)c1ccc(F)cc1 [Trifluperidol 2HCl] (48.8487 µM) | 0.563
